Test results reported in the supplement of paper PMC6992640.
± gives the standard deviation of the averaged measurements.

How the values were obtained:
Assay in all cases: cell viability (% of vehicle); higher = less cytotoxic
Details in all cases: 10 µM; 72 h
HCI01 = test system: HCI01 (cells of a triple-negative basal-like breast cancer xenograft)
HCI03 = test system: HCI03 (cells of an ER-positive luminal breast cancer xenograft)
HCI09 = test system: HCI09 (cells of a triple-negative luminal androgen receptor type breast cancer xenograft)
HCI11 = test system: HCI11 (cells of an ER-positive luminal breast cancer xenograft)
HCI13 = test system: HCI13 (cells of an ER-positive luminal breast cancer xenograft)
HCI16 = test system: HCI16 (cells of a triple-negative basal-like breast cancer xenograft)
UCD52 = test system: UCD52 (cells of a triple-negative basal-like breast cancer xenograft)
WHIM2 = test system: WHIM2 (cells of a triple-negative basal-like breast cancer xenograft)
WHIM30 = test system: WHIM30 (cells of a triple-negative basal-like breast cancer xenograft)
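Note: PDX cells carrying CMV promoter-driven luciferase, viability read as total photon flux per second by IVIS imaging following D-luciferin, vehicle control 0.1% DMSO.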

Row | Compound | cell viability (HCI01) | cell viability (HCI03) | cell viability (HCI09) | cell viability (HCI11) | cell viability (HCI13) | cell viability (HCI16) | cell viability (UCD52) | cell viability (WHIM2) | cell viability (WHIM30)
1 | CN(C)C(=O)C(CCN1CCC(O)(c2ccc(Cl)cc2)CC1)(c1ccccc1)c1ccccc1.Cl [Loperamide HCl] | 102 ± 20 | 84.8 | 53.5 ± 15 | 98.7 | 79.2 ± 6.6 | 95.1 | 49.1 ± 1.4 | 59.8 ± 8.3 | 102 ± 9.7
2 | C[C@]12COC(=O)C[C@@H]1CC[C@@H]1[C@@H]2CC[C@@]2(C)[C@H]1CC[C@]2(C)O [Oxandrolone] | 98.9 ± 17 | 108 | 107.8 ± 0.62 | 89.1 | 147 ± 18 | 117 | 95.8 ± 5.3 | 110 ± 23 | 110 ± 13
3 | O=C(O)c1nn(Cc2ccc(Cl)cc2Cl)c2ccccc12 [Lonidamine] | 88.9 ± 18 | 112 | 92.9 ± 6.3 | 82.9 | 85.1 ± 8.5 | 124 | 82.6 ± 1.7 | 80.2 ± 32 | 138.9 ± 1.1
4 | Cc1cccc(C(C)c2cnc[nH]2)c1C.Cl (configuration not stated) [Medetomidine HCl] | 108 ± 7.7 | 102 | 93.2 ± 21 | 103 | 100.9 ± 1 | 95.4 | 87.4 ± 2.9 | 89.3 ± 22 | 113 ± 5.8
5 | CN1C2CCC1CC(OC(=O)C(CO)c1ccccc1)C2 (configuration not stated) [Hyoscyamine] | 135 ± 14 | 132 | 109 ± 16 | 94.3 | 145 ± 5.8 | 118 | 74.2 ± 7.5 | 93.8 ± 4 | 108 ± 3.8
6 | CN1c2ccccc2C(NCCCCCCC(=O)[O-])c2ccc(Cl)cc2S1(=O)=O.[Na+] (configuration not stated) [Tianeptine sodium] | 132 ± 22 | 134 | 95.1 ± 10 | 122 | 95.95 ± 0.8 | 120 | 122 ± 4.6 | 85.3 ± 8 | 142.2 ± 0.38
7 | CCCN1CC(CSC)CC2c3cccc4[nH]cc(c34)CC21.CS(=O)(=O)O (configuration not stated) [Pergolide mesylate] | 107.1 ± 0.5 | 92.4 | 106 ± 8.8 | 87.6 | 98.3 ± 5.6 | 124 | 76.5 ± 1.3 | 101 ± 14 | 110 ± 12
8 | COc1cc2c(cc1OC)C13CCN4CC5=CCOC6CC(=O)N2C1C6C5CC43 (configuration not stated) [Brucine] | 90.3 ± 9.9 | 132 | 98.2 ± 29 | 94.5 | 106 ± 11 | 100 | 106 ± 1.5 | 83.5 ± 22 | 96.6 ± 4.8
9 | N#Cc1ccccc1-c1cc(-c2ccccn2)cn(-c2ccccc2)c1=O [Perampanel] | 102 ± 10 | 89.9 | 85.1 ± 33 | 94 | 83.3 ± 4.5 | 70.4 | 79.2 ± 12 | 89.14 ± 0.86 | 97 ± 4.1
10 | CC(=O)O[C@@]12CO[C@@H]1C[C@@H](O)[C@@]1(C)C(=O)[C@@H](O)C3=C(C)[C@@H](O)C[C@@](O)([C@@H](OC(=O)c4ccccc4)[C@H]21)C3(C)C [10-DAB (10-Deacetylbaccatin)] | 138 ± 19 | 107 | 99.3 ± 2.1 | 108 | 97.8 ± 2.6 | 126 | 79.2 ± 2.9 | 84.7 ± 18 | 126 ± 7.2
11 | Br.CN1C2CC(OC(=O)C(CO)c3ccccc3)CC1C1OC12 (configuration not stated) [Scopolamine hydrobromide] | 108 ± 3.9 | 120 | 91.5 ± 17 | 104 | 83.67 ± 0.26 | 127 | 90.98 ± 0.47 | 122 ± 1.4 | 133.3 ± 1.1
12 | CC(C)OC(=O)[C@H](C)N[P@](=O)(CO[C@H](C)Cn1cnc2c(N)ncnc21)Oc1ccccc1 | 97.2 ± 1.3 | 109 | 87.9 ± 11 | 112 | 65.7 ± 8 | 183 | 103.7 ± 0.83 | 117.1 ± 0.62 | 144 ± 8.2
13 | CCCC[N+]1(C)[C@@H]2C[C@@H](OC(=O)[C@H](CO)c3ccccc3)C[C@H]1[C@@H]1O[C@@H]12 (some centres not stated) [Scopolamine butylbromide] | 105 ± 5.4 | 116 | 88.8 ± 19 | 97.3 | 97.4 ± 2.5 | 119 | 100.7 ± 0.64 | 137 ± 14 | 133 ± 4.2
14 | NCC1(CC(=O)O)CCCCC1 [Gabapentin] | 96.8 ± 7.7 | 119 | 97.8 ± 9.5 | 104 | 88.1 ± 2.5 | 76 | 77.8 ± 0.82 | 88.1 ± 8.3 | 76.9 ± 11
15 | Cc1cc(O)ccc1Cl [Chlorocresol] | 114 ± 41 | 120 | 88.6 ± 17 | 85.9 | 77.6 ± 8.4 | 107 | 87.1 ± 2.5 | 98.6 ± 25 | 91.9 ± 1.3
16 | Oc1cc(Cl)ccc1Oc1ccc(Cl)cc1Cl [Triclosan] | 73.5 ± 14 | 109 | 41.7 ± 24 | 71.7 | 66.4 ± 20 | 137 | 97.1 ± 9.6 | 49.5 ± 1.1 | 109.3 ± 1
17 | CCC[C@H](C)[C@@]1(CC)C(=O)N=C([O-])NC1=O.[Na+] [Pentobarbital sodium salt] | 86.4 ± 3 | 105 | 81.9 ± 8.1 | 85.2 | 96.3 ± 17 | 87 | 86.6 ± 2.1 | 96.2 ± 21 | 99.4 ± 11
18 | CCC1=C[C@H]2CN3CCc4c([nH]c5ccccc45)[C@@](C(=O)OC)(C2)[C@@H]13 [Catharanthine] | 88.2 ± 14 | 122 | 99.5 ± 13 | 92.1 | 94 ± 2.4 | 124 | 101 ± 2.3 | 85.5 ± 14 | 97 ± 3.2
19 | Cc1cccc(C(C)c2cnc[nH]2)c1C (configuration not stated) [Dexmedetomidine] | 129 ± 5.7 | 106 | 90.4 ± 10 | 105 | 103 ± 16 | 148 | 92.7 ± 0.94 | 106 ± 9.5 | 120 ± 5.1
20 | CC(C)CC(CN)CC(=O)O (configuration not stated) [Pregabalin] | 97.8 ± 10 | 104 | 90.8 ± 9 | 95.6 | 138 ± 18 | 70.8 | 78.2 ± 7.7 | 81.4 ± 9.4 | 111 ± 21

Row | Compound | cell viability (HCI01) | cell viability (HCI03) | cell viability (HCI09) | cell viability (HCI11) | cell viability (HCI13) | cell viability (HCI16) | cell viability (UCD52) | cell viability (WHIM2) | cell viability (WHIM30)
21 | CCC1(c2cccc(O)c2)CCCCN(C)C1.Cl (configuration not stated) [Meptazinol HCl] | 69.9 ± 42 | 141 | 98.1 ± 10 | 94 | 111 ± 5 | 112 | 85.7 ± 6 | 91.8 ± 33 | 181.3 ± 0.74
22 | Cc1cccc(C(C)c2cnc[nH]2)c1C.Cl (configuration not stated) [Dexmedetomidine HCl] | 110 ± 1.2 | 103 | 91.2 ± 26 | 103 | 82.7 ± 11 | 89.9 | 86.7 ± 1.2 | 72.3 ± 17 | 112.3 ± 0.75
23 | CN(C)C1C(=O)C(C(N)=O)=C(O)C2(O)C(=O)C3=C(O)c4c(O)cccc4C(C)(O)C3CC12.Cl (configuration not stated) [Tetracycline Hydrochloride] | 105 ± 10 | 108 | 89.46 ± 0.85 | 96.7 | 92.1 ± 4.3 | 87.5 | 77.3 ± 1.4 | 77.1 ± 20 | 116 ± 19
24 | COc1ccc(C(=O)N2CCCC2=O)cc1 [Aniracetam] | 102 ± 2 | 107 | 147 ± 79 | 104 | 139 ± 1.5 | 95.4 | 96 ± 7.3 | 94.8 ± 14 | 86.1 ± 6.5
25 | C=CCN1CCC23c4c5ccc(O)c4OC2C(=O)CCC3(O)C1C5.Cl (configuration not stated) [Naloxone HCl] | 124 ± 20 | 125 | 101 ± 18 | 93.5 | 130 ± 23 | 112 | 74.1 ± 13 | 86 ± 15 | 91.4 ± 2.9
26 | Cc1cccc(C)c1NC1=NCCCS1.Cl [Xylazine HCl] | 159 ± 36 | 120 | 110 ± 12 | 115 | 105 ± 6.4 | 124 | 92.3 ± 11 | 120 ± 7 | 127 ± 8
27 | O=C(OC1C[N+]2(CCCOc3ccccc3)CCC1CC2)C(O)(c1cccs1)c1cccs1.[Br-] (configuration not stated) [Aclidinium Bromide] | 113 ± 14 | 131 | 104 ± 6.3 | 94.2 | 185 ± 6.3 | 93.9 | 79.7 ± 14 | 84.7 ± 7.7 | 106 ± 11
28 | CCC(C(N)=O)N1CCCC1=O (configuration not stated) [Levetiracetam] | 141 ± 6.8 | 166 | 116 ± 17 | 98 | 107 ± 14 | 120 | 126 ± 17 | 91.7 ± 10 | 143 ± 4.9
29 | O=C(OC1CC2CCC(C1)[N+]21CCCC1)C(O)(c1ccccc1)c1ccccc1.[Cl-] (configuration not stated) [Trospium chloride] | 158 ± 1.6 | 119 | 112 ± 5.4 | 124 | 157 ± 39 | 165 | 101 ± 10 | 110 ± 14 | 121 ± 3.2
30 | O=c1cccc2n1C[C@@H]1CNC[C@H]2C1 [Cytisine] | 93.3 ± 12 | 112 | 97.8 ± 15 | 95 | 106 ± 14 | 128 | 90.9 ± 4.7 | 87.9 ± 19 | 81.4 ± 3.6
31 | CN1[C@@H]2C[C@@H](O)C[C@H]1[C@@H]1O[C@@H]12 [Scopine] | 134 ± 21 | 138 | 110 ± 8.5 | 110 | 129 ± 14 | 99 | 103 ± 18 | 112 ± 21 | 144 ± 4
32 | Cl.NCC(O)c1ccc(O)cc1 (racemic) [(+,-)-Octopamine HCl] | 101 ± 10 | 119 | 93 ± 10 | 98.3 | – | 120 | 91.1 ± 16 | 87.9 ± 7.5 | 149.4 ± 0.28
33 | CNCC(=O)c1ccc(O)c(O)c1.Cl [Adrenalone HCl] | 111 ± 21 | 116 | 104 ± 15 | 107 | 88.5 ± 7.3 | 152 | 99.9 ± 5.5 | 87.8 ± 1.7 | 106 ± 7.2
34 | O=C(O)CCCc1ccc(N(CCCl)CCCl)cc1 [Chlorambucil] | 109 ± 15 | 179 | 99.8 ± 1.1 | 92 | 113.2 ± 0.69 | 131 | 108 ± 4.7 | 96.7 ± 9.3 | 126 ± 8.3
35 | CCNCC.O=S(=O)(O)c1cc(O)ccc1O [Ethamsylate] | 162 ± 90 | 124 | 99.4 ± 7 | 98 | 97.8 ± 10 | 126 | 109 ± 13 | 92.2 ± 12 | 103 ± 4.7
36 | C[N+](C)(C)CCCCCCCCCC[N+](C)(C)C.[Br-].[Br-] [Decamethonium Bromide] | 110 ± 4.6 | 120 | 100 ± 6.9 | 102 | 105 ± 1.9 | 105 | 78.9 ± 6.2 | 89.8 ± 8.7 | 101 ± 10
37 | C[N+]1(C)CCCC(OC(=O)C(O)(c2ccccc2)c2ccccc2)C1.[Br-] (configuration not stated) [Mepenzolate Bromide] | 109 ± 6.9 | 133 | 103 ± 5.9 | 108 | 133 ± 27 | 108 | 87.5 ± 8.5 | 98.1 ± 7.5 | 128 ± 2.7
38 | Cl.NCC1(CC(=O)O)CCCCC1 [Gabapentin HCl] | 142 ± 42 | 121 | 94.2 ± 3.2 | 90.2 | 109 ± 14 | 120 | 80.45 ± 0.75 | 85.7 ± 7.6 | 115.5 ± 0.43
39 | C#CC1(O)C=CC2C3CCC4=CC(=O)CCC4C3CCC21CC (configuration not stated) [Gestodene] | – | 149 | 97.4 ± 20 | 122 | 179 ± 25 | 184 | 143.1 ± 1.4 | 106 ± 5 | –
40 | C=C1CC2C(CCC3(C)C(=O)CCC23)C2(C)C=CC(=O)C=C12 (configuration not stated) [Exemestane] | 166 ± 17 | 103 | 101 ± 14 | 124 | 150 ± 6.5 | 124 | 159 ± 17 | 128 ± 28 | 151 ± 15
